Screens: PubChem BioAssay, National Center for Advancing Translational Sciences (NCATS)
Hsp90 Hop PPI: changes Hsp90-Hop TPR2A binding signal, up or down; actives 0.44% (n = 71,000); AlphaScreen TPR2A-His6 binding biotin-Hsp90 C-terminal peptide; AID 595; Potency, µM (titrated, usually from 57 µM); active = well fitted curve in either direction with a large enough effect; inconclusive = small, poorly fitted or top-dose-only effect, or another doubt
ALOX15B inhib: blocks human 15-lipoxygenase 2 activity; purified 15hLO-2, xylenol orange hydroperoxide absorbance; Potency, µM (top dose mostly 57.1 µM), usual class: inhibitors; actives 0.56% (n = 110,000); AID 881; note: nearly all actives have a fitted effect of over 60% in size
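Purified human 15hLO-2 (50 nM final) preincubated with compounds 15 min at room temperature in 25 mM Hepes pH 7.5, 0.01% Triton X-100, then 45 uM arachidonic acid added for 90 min; hydroperoxide detected via ferrous/xylenol orange, 573/405 nm absorbance ratio.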
Tau fil binding: tau filament binding; Potency, µM (doses to about 57.1 µM); AID 596; P10636; recombinant tau filaments, thioflavin S fluorescence, 15 h; filaments grown with octadecylsulfate alongside compound; actives 2% (n = 71,000);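 note: actives lower thioflavin S fluorescence by blocking filaments or displacing dye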
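ThS-based fibril read: tau 1 uM final, inducer ODS 30 uM final, 37 C for 15 h, ex 450/em 510 nm.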
15-hLO inh: blocks human 15-lipoxygenase activity. P16050. purified 15hLO-1, xylenol orange hydroperoxide absorbance. Potency, µM (highest dose often 57.1 µM), hits mostly inhibitors. actives 1.4% (n = 74,000); note: nearly all actives have a fitted effect of over 55% in size
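Compounds were preincubated 15 min at room temperature with 40 nM purified human enzyme (25 mM Hepes pH 7.5, 0.01% Triton X-100); 50 uM arachidonic acid reacted 6 min. Fe-xylenol orange detection, 30 min, absorbance ratio 573/405 nm.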
Caspase-7 inhib: caspase-7 (human) inhibition, allosteric or competitive | Potency, µM (doses to about 57.5 µM), hits mostly inhibitors | recombinant caspase-7, Ac-DEVD-AFC fluorescence rate | actives 0.02% (n = 75,000); active = well fitted inhibition curve with a large enough effect in the main read-out, with a control signal flat, not every such curve was filed as active; inconclusive = small, poorly fitted or top-dose-only effect, or a change in a side signal
Casp1 inh: caspase-1 (human) inhibition, allosteric or competitive; Caspase-1 enzyme, Ac-WEHD-AFC fluorogenic rate; Potency, µM (top dose mostly 57.5 µM), usual class: inhibitors; actives 0.03% (n = 75,000); AID 900
Numbers stand for hits; - = inactive; ? = inconclusive; . = no result shown; [ ] = another dose, or the depositor's remark. Sampled rows, rich in hits. Any-hit rate of the full collection: about 2.4%. Unless noted, calls come from the whole dose curve; as a rule, active = well fitted curve in the direction sought with a large enough effect; inconclusive = small, poorly fitted or top-dose-only effect, or another doubt; inactive = no such curve, though single readings can be large; an effect the other way counts as inactive or inconclusive.

SMILES	Hsp90 Hop PPI	ALOX15B inhib	Tau fil binding	15-hLO inh	Caspase-7 inhib	Casp1 inh
CC1(C)Cc2c(C#N)c(N3CCOCC3)nc(Cc3ccccc3)c2CO1	.	-	.	.	.	.
O=[N+]([O-])c1ccc(NNC(=S)Nc2ccccc2)cc1	.	4µM	.	.	.	.
CCC(CC)COC(=O)C(C#N)c1nc2ccccc2nc1N1CCN(CC)CC1 (stereo not drawn)	-	-	1.26µM	?	?	?
O=C(NCCCN1CCCCCC1)[C@@H](c1ccccc1)C1CCCCC1	-	-	?	-	-	-
Cc1nn(Cc2ccccc2)c(C)c1NC(=O)c1cc2nc(-c3ccco3)cc(C(F)(F)F)n2n1	-	-	15.8µM	-	?	.
COc1ccc2c(c1)CCc1c(-c3noc4c3CCc3cc(OC)ccc3-4)noc1-2	-[11 µM]	-[11.4 µM]	-[11.4 µM]	-[11.4 µM]	-[11.5 µM]	-[11.5 µM]
N#CC(C(=O)OCc1ccccc1)c1nc2ccccc2nc1N1CCOCC1 (stereo not drawn)	-	-	2µM	-	-	?
O=C(CCn1cccc1)Nc1nccs1	.	-	.	-	-	-
O=C(Nc1nc(-c2ccccn2)cs1)C1COc2ccccc2O1 (stereo not drawn)	16µM	.	-	-	-	-
O=C1c2cc([N+](=O)[O-])ccc2-c2ccc3c4ccc5c6c(ccc(c7ccc1c2c73)c64)C(=O)c1cc([N+](=O)[O-])ccc1-5	?	?	1.6µM	-[11.4 µM]	-[11.5 µM]	-[11.5 µM]
Nc1ccn(-c2ccc(Cl)cc2)c(=O)c1	-	-	-	?	-	-
N#CC1=C2SCC(O)(c3ccccc3)N2C(=O)CC1c1cccs1 (stereo not drawn)	-	-	-	-	-	-
CCc1nnc2n1N=C(c1ccc(-c3ccc(Cl)cc3Cl)o1)CS2	-	.	25.1µM	?	-	-
COc1cc2c(cc1OC)-c1cc3nc4ccccc4nc3n1C(C)(C)C2	?	25µM	-	13µM	?	.
O=c1cc(-c2ccccc2O)oc2cc(O)ccc12	.	-	.	?	-	-
Cc1c(NS(=O)(=O)c2ccc3c(c2)CCN3C(=O)C2CC2)c(=O)n(-c2ccccc2)n1C	-	-	-	-	-	-
O=C1c2ccccc2C(=O)N1CCCCSc1nnc2c(Cl)cc(Cl)cn12	.	-	.	.	.	.
Fc1ccc(C2=Nn3c(Cc4ccccc4F)nnc3SC2)cc1	.	-	.	.	.	.
COc1ccc(-n2c(=O)c(-c3ccc(F)cc3)nc3cnc(N4CCOCC4)nc32)cc1	-	-	-	-	?	.
O=S1(=O)CCN(Cc2ccccn2)CC1	-[11 µM]	-[11.4 µM]	-[11.4 µM]	-[11.4 µM]	-[11.5 µM]	-[11.5 µM]
COc1ccc(OC)c(C(=O)C2COC(=O)C2)c1 (stereo not drawn)	-	-	-	-	-	-
C=CCOC(=O)C(C#N)c1nc2ccccc2nc1N1CCN(Cc2ccc3c(c2)OCO3)CC1 (stereo not drawn)	-	-	1.26µM	-	-	-
O=C(c1ccc(Cl)c(Cl)c1)N(Cc1ccco1)c1ccc(O)cc1	-	-	-	?	13µM	-
N#C/C(C(=O)NCc1ccco1)=C1/SC(Cc2ccc(F)cc2)C(=O)N1c1ccccc1 (stereo not drawn)	.	-	.	.	.	.
COC(=O)C1CCN(c2nc3ccccc3nc2C(C#N)C(=O)NCCc2ccccc2)CC1 (stereo not drawn)	.	-	.	.	.	.
SMILES	Hsp90 Hop PPI	ALOX15B inhib	Tau fil binding	15-hLO inh	Caspase-7 inhib	Casp1 inh
Cc1ccc(NC(=O)COc2ccc(/C=N/NC(=O)CSCc3ccccc3)cc2)cc1	.	-[11.4 µM]	.	.	.	.
Cc1ccc(-c2noc(CN(C(=O)CCCN3C(=O)c4ccccc4C3=O)C(C)C)n2)cc1	-	.	16µM	-	-	-
COc1cccc(CNc2ccc(N3CCCCC3)cc2)c1OC	?	25µM	7.9µM	2µM	-	-
COc1ccc(NC(=O)c2nc3nc(C)cc(C(F)F)n3n2)cc1OC	-	-	-	?	-	-
O=C(Nc1nc(-c2ccccc2)cs1)C1COc2ccccc2O1 (stereo not drawn)	.	-	.	.	.	.
CCC1=C/C(=C/N(C)c2ccccc2)C(=O)S1	-	-	-	25.1µM	-	-
C=CCSc1nnc(-c2cc(Br)ccc2N)c(=O)[nH]1	-	-	-	-	-	-
C=CC(C1=CC(=O)C(OC)=CC1=O)c1ccc(OC)cc1 (stereo not drawn)	.	?	.	7.9µM	-	-
Cc1ccc2c(c1)CCCN2C(=O)Nc1ccc2c(c1)OCO2	?	-	?	20µM	-	-
O=C(O)CSc1nc(-c2ccccc2)cc(=O)[nH]1	.	-	.	.	.	.
COC(=O)C(C#N)c1nc2ccccc2nc1N1CCCC1 (stereo not drawn)	-	-	15.8µM	-	-	?
Oc1ccc(NCc2ccccc2OCc2ccccc2F)cc1	.	13µM	.	.	.	.
CN1/C(=C\P(=O)(N(C)C)N(C)C)C(C)(C)c2ccccc21	-	-	10µM	-	-	-
O=C(Nc1cnn(Cc2ccc(F)cc2)c1)c1cc2nc(-c3ccco3)cc(C(F)(F)F)n2n1	-	-	15.8µM	-	-	-
N#CCCn1c(=O)c(-c2cccc(C#N)c2)nc2cnc(Oc3ccccc3)nc21	-	-	-	-	-	-
N#Cc1c(NC(=O)C(F)(F)F)sc2c3c(=O)c4ccccc4c(=O)c=3oc3ccccc3c12	-[11 µM]	-[11.4 µM]	4µM	-[11.4 µM]	-[11.5 µM]	-[11.5 µM]
CCN(CC)S(=O)(=O)c1cccc(-c2nnc(SCc3nnc(-c4cccs4)o3)n2N)c1	-	-	-	-	-	-
CCCCNC(=O)C(C#N)c1nc2ccccc2nc1N1CCCC1 (stereo not drawn)	-	-	-	-	?	.
CC(=O)C1=C(C)NC(SCSc2ccccc2)=C(C#N)C1c1cccnc1 (stereo not drawn)	-	-	-	0.32µM	-	?
Cc1c(C(=O)N2CCN(Cc3ccccc3)CC2)sc2ncnc(N3CCOCC3)c12	.	-	.	.	.	.
CCOC(=O)c1c(NC(=O)c2cccs2)sc(C(=O)N(C)C)c1C	.	-	.	.	.	.
Cc1ccc2oc3c(c(=O)c2c1)C(c1cccc(Cl)c1)N(CCCN1CCOCC1)C3=O (stereo not drawn)	-	-	13µM	-	-	.
N#CC(C(=O)Nc1ccc(Cl)cc1)=C1Nc2ccccc2N1	-	-	-	-	-	-
N#Cc1ccc(OCc2nnc(SCC(=O)N3CCCc4ccccc43)n2-c2ccccc2)cc1	-	-	-	2.5µM	-	-
Cc1ccc(C2CC(=O)N3CN(c4ccc(Br)cc4)CSC3=C2C#N)o1 (stereo not drawn)	-	?	?	2.51µM	?	?
CC1CCN(c2nc(-c3ccco3)c3c(c2C#N)CC(C)(C)OC3)CC1	25.1µM	?	-	-	?	.
Oc1ccc(N=Cc2ccc(O)c(O)c2)cc1	-	.	6.3µM	13µM	-	-
N#C/C(C(N)=O)=c1/ccc2c(c1)N1C3=C(CCCC3)CC3CCCCC31N=2 (stereo not drawn)	?	?	5µM	-	-	-
FC(F)(F)c1cccc(Sc2nc(-c3ccccc3)nnc2C(F)(F)F)c1	.	-	.	.	.	.
